In all, about 96,000 compounds went through this assay and about 20,000 (21%) were called active. The list is a sample of the results. Unmarked numbers belong to inactive results.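 How the source made its calls: active means CYP2C19 inhibition above a set limit at 5 µM in the primary screen (cut at about 50% in these data); inactive means the rest.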
The compounds below were run against Cytochrome P450 2C19 (Homo sapiens) (UniProt P33261) (assay: blockers of cytochrome P450 2C19 activity – biochemical, luminescence, ADME assay, primary screen (AID 778;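 further: plate controls were negative control wells for no effect and 2.5 mM tranylcypromine positive control for full effect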)). Conditions: CYP2C19 Supersomes, luciferin-H EGE luminescence, 30 min; at 5 µM; hits give high values.
Chain of Cytochrome P450 2C19 (Homo sapiens) (P33261 whole entry, looked up): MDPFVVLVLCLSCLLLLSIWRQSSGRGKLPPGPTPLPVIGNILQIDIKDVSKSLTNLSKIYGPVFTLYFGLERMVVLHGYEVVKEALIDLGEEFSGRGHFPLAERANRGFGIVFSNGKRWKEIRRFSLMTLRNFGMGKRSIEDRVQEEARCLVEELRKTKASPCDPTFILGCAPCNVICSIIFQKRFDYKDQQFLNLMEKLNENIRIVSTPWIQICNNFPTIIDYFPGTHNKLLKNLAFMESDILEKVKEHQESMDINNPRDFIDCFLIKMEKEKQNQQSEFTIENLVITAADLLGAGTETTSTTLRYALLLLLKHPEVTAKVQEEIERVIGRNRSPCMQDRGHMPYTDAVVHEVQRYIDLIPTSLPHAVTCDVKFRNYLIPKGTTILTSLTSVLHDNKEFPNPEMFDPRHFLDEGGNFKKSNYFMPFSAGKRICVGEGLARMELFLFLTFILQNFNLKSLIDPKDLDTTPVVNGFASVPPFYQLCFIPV

SMILES	inhibition
Cc1nnc(SCC(=O)N2CCN(c3ccccc3)CC2)n1-c1ccccc1	-4.9%
CCOC(=O)c1sc(NC(=O)c2cc(S(=O)(=O)N3CCOCC3)ccc2C)nc1C	35.4%
Cc1onc(-c2c(Cl)cccc2Cl)c1C(=O)c1c[nH]c(C(=O)NC2CC2)c1	0.9%
CCOC(=O)C1CCN(C(=O)Cc2c(C(=O)O)[nH]c3ccccc23)CC1	2.6%
O=C(Nc1nnc(SCc2c(Cl)cccc2Cl)s1)C1CCCO1 (stereo unspecified)	9.6%
CCSC1(SCC)N=C(N)C2(C#N)C(c3ccccc3)NC(C)=CC12C#N (stereo unspecified)	16.1%
Cc1ccc(-c2noc(CSc3nnc(-c4ccccc4)n3C)n2)cc1	88.2% (active)
CCOc1ccc(C(=O)NC2CCN(S(=O)(=O)CC)CC2)cc1	9.1%
O=C(CSc1nnc(-c2cnccn2)n1Cc1ccco1)c1ccc(Cl)c(Cl)c1	5.6%
O=C1Nc2ccccc2C12Nc1ccccc1S2 (stereo unspecified)	80.5% (active)
N#Cc1c(N)sc2c1CCN(C(=O)OCc1ccccc1)C2	92.8% (active)
Cc1ccc(-c2noc(CSc3nnnn3-c3ccccc3)n2)cc1	73.4% (active)
CCc1ccc(Nc2ncc3c(n2)CC(c2ccco2)CC3=O)cc1 (stereo unspecified)	1%
Cc1cc2c(c(=O)n1Cc1ccco1)C(c1ccccc1)C(C#N)=C(N)O2 (stereo unspecified)	21.9%
CCCCNC(=O)C1CCCN(S(=O)(=O)c2ccc(S(=O)(=O)NCC(C)C)cc2)C1 (stereo unspecified)	6.5%
CCn1c2c(c3ccc(OC)cc31)CCCC2=O	7.5%
Cc1ccc(S(=O)(=O)NCC(=O)N2CCN(c3ccccn3)CC2)cc1	-1.8%
CCOC(=O)Nc1ccc(NC(=O)OCC)cc1	-15.6%
NS(=O)(=O)c1ccc(CCNC(=O)Nc2ccc(Cl)cc2)cc1	24.5%
CC(C)Cc1ccc(S(=O)(=O)N2CCN(C(=O)c3ccco3)CC2)cc1	28.1%
OC(COCCC12CC3CC(CC(C3)C1)C2)CN1CCCCC1 (stereo unspecified)	35.1%
CCOC(=O)c1oc2ccccc2c1NC(=O)c1cccs1	5.8%

SMILES	inhibition
CSCCC(NC(=O)C1CCC(C)CC1)C(=O)NCc1ccco1 (stereo unspecified)	8.2%
CCC1CCCCN1CCCNC(=O)C1CCC(Cn2c(=O)[nH]c3ccccc3c2=O)CC1 (stereo unspecified)	6%
CN(C)c1cc(N)c2ccccc2n1 (tested in a mixture with another compound)	-9.5%
COc1ccc(NC(=O)NC2CC3CCCC(C2)N3Cc2ccccc2)cc1 (stereo unspecified)	0.4%
CC(=O)Oc1ccc(C)cc1N1C(=O)c2ccc(C(=O)O)cc2C1=O	-15.2%
CC(=O)c1ccc(-n2nnnc2SCC(=O)N2CCN(C(=O)c3ccco3)CC2)cc1	-3.8%
COc1ccc(S(=O)(=O)Nc2ccc(S(=O)(=O)N3CCCCC3)cc2)cc1OC	52.3% (active)
CC1CCC(NC(=O)c2ccc(N3CCCC3=O)cc2)CC1 (stereo unspecified)	-0.4%
CCOC(=O)C1CN(S(=O)(=O)c2ccc(F)cc2)C1	43.8%
COc1ccc(OC)c(-n2cc3c(=O)n(C)c(=O)n(C)c3c2)c1	38.6%
CCCSc1nsc(N)n1	15.5%
CC(=O)c1cccc(NC(=O)c2ccncc2)c1	74.6% (active)
O=C1CC2(CCCCC2)Oc2ccc(OCC(=O)N3CCOCC3)cc21	-3.8%
Cc1noc(C)c1COC(=O)c1cc2ccccc2cc1O	89.3% (active)
O=C(Nc1ccccc1)c1ccc2c(c1)OCO2	81.4% (active)
CCc1nc2ccccc2n(CCOCCOCCn2c(=O)c(CC)nc3ccccc32)c1=O	24.1%
Cc1cc(C)c2c(c1)cc(C)c1nnc(SCC(=O)Nc3cc(C)on3)n12	12.6%
O=C(O)C1CCCCC1C(=O)Nc1ccc(Cl)cc1 (stereo unspecified)	29.9%
COc1ccc2[nH]c3c(=O)n(Cc4ccco4)cnc3c2c1	21.8%
CCOC(=O)c1ccc(COC(=O)c2cc(=O)[nH]c3ccccc23)o1	69.5% (active)
C=CC[n+]1c(-c2ccc(C)cc2)csc1NNC(=O)Nc1ccccc1	18%
O=C(Nc1ccccc1)c1ccc2nsnc2c1	18.4%

SMILES	inhibition
CCCCc1nc2c(=O)[nH]c3ccccc3c2o1	-9.6%
COc1ccc(C2=NOC3(CC(=O)N(c4ccc(Cl)cc4)C3=O)C2)c(OC)c1 (stereo unspecified)	-4.2%
Cc1cc(C)nc(SCc2ccccc2C#N)n1	50.2% (active)
NC(=O)C1(N2CCCCC2)CCN(C(=O)c2ccc(C#Cc3ccccc3)o2)CC1	71% (active)
Cc1ccnc(-n2sc3ccccc3c2=O)n1	9.8%
CCCn1c(C)cc(C(=O)COC(=O)c2c(C)nn(-c3ccccc3)c2C)c1C	88.6% (active)
O=C(NCc1ccccn1)c1c(O)c2c([nH]c1=O)CCCC2	11.7%
CCn1c(=O)c(=O)n(CC)c2cc(S(=O)(=O)N3CCc4ccccc43)ccc21	91.3% (active)
Cc1cnc(NC(=O)CSc2c(Cl)cccc2Cl)s1	-7.1%
CC(=O)C1C(c2ccc(Cl)cc2)NC(=O)NC1(O)C(F)(F)F (stereo unspecified)	39%
O=C(O)[C@@H]1CCCN1c1ncnc2sc3c(c12)CCC3	6.9%
Cc1nnc(SCc2nc3ccccc3nc2C)s1	52.6% (active)
CCOC(=O)N1CCC(C(N)=O)CC1	5.4%
C[C@H](NC(=O)NCCc1ccccc1)C(=O)O	-17.1%
COc1ccc(Br)cc1S(=O)(=O)N1CCN=C1C	40.3%
COc1ccc(C2CC(=O)Nc3sc(=N)c4c(N)c(C#N)c(N)nc4c32)cc1OC (stereo unspecified)	38.9%
COc1ccccc1CNC(=O)Cn1cc2c(n1)CCCC2	20.5%
CN(Cc1ccccc1)c1nc2c(c(=O)[nH]c(=O)n2C)n1CCSc1nc2ccccc2[nH]1	38.5%
CCS(=O)(=O)N1CCC(C(=O)N2CCN(c3ccccc3)CC2)CC1	-1%
CC(=O)c1cccc(S(=O)(=O)N2CCC(n3nnc4cc(F)ccc43)CC2)c1	43.1%
CCOC(=O)C1CCc2nc3ccccc3c(=O)n21 (stereo unspecified)	17.8%
COc1cccc(N2CCN(C(=O)Nc3ccc4c(c3)NC(=O)CO4)CC2)c1	-6.5%
